The values that follow come from PubChem BioAssay (NCI).

The nature of assay [1]: NCI Yeast Anticancer Drug Screen. Data for the rad50 strain (AID 155).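 Note: 0% = growth of vehicle-only cultures of the same strain.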 The note with it: S. cerevisiae rad50 strain growth inhibition; at 50.0 µM; active compounds read high. Summed up:
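Genetically altered yeast (DNA repair pathway); compound treatment; growth inhibition vs vehicle ctrl.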

Assay [2] can be described thus: NCI Yeast Anticancer Drug Screen. Data for the mec2-1 strain (AID 157). The note with it: S. cerevisiae mec2-1 strain, at 50.0 µM, active compounds read high. In outline:
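mec2-1 yeast strain, carrying an alteration in DNA damage repair or cell cycle control, was exposed to compounds; growth inhibition was measured relative to vehicle-treated controls.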

A short description of assay [3]: NCI Yeast Anticancer Drug Screen. Data for the sgs1 mgt1 strain (AID 161).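 Note: 0% = growth of cultures given vehicle only.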 The note with it: S. cerevisiae sgs1 mgt1 strain, at 50.0 µM, active compounds read high. Summed up:
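Compounds are added to genetically altered yeast, and growth is compared with cultures given vehicle alone to give percent inhibition.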

The nature of assay [4]: NCI Yeast Anticancer Drug Screen. Data for the cln2 rad14 strain (AID 165).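 Note: 0% = growth equal to vehicle treated cultures.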 The conditions noted are these: S. cerevisiae cln2 rad14 strain, at 50.0 µM, active compounds read high. In outline: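 Yeast carrying cln2 and rad14 alterations (cell cycle control and DNA damage repair) were exposed to compounds. Growth inhibition was measured against vehicle-treated controls.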
Assay [5] can be described thus: NCI Yeast Anticancer Drug Screen. Data for the bub3 strain (AID 167). The note with it: S. cerevisiae bub3 mutant strain, at 50.0 µM, active compounds read high. In outline: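 Yeast carrying a defined mutation is treated with each compound, and growth is compared with that of vehicle-exposed cells to give inhibition.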
Assay [6] can be described thus: NCI Yeast Anticancer Drug Screen. Data for the mlh1 rad18 strain (AID 175). The conditions noted are these: S. cerevisiae mlh1 rad18 strain growth inhibition; at 50.0 µM; active compounds read high. In outline:
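Growth inhibition of the yeast strain was measured after compound exposure and expressed relative to vehicle-treated controls. The strain carries defined defects in DNA damage repair.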

The structures appear in SMILES notation. Compounds without any hit were thinned out: in the full panel of roughly 79,000, 15% have a hit. A number with no mark means an inactive call. Activity calls are given as the source filed them. Cut-off read from the data, not from the text of the source: active = growth inhibition above about 70%; inactive = the rest.

On to `COc1ccc(/C=C(\C)C=C(C#N)C#N)cc1`, for which the growth inhibition in assay [1] is 45.5%; in assay [2], 39.8%; in assay [3], 52%; in assay [4], 38%; in assay [5], 45.1%; in assay [6], 59.7%.
In the case of `O=[n+]1c2c(n([O-])c3cc(Cl)c(Cl)cc31)CCC2`, the growth inhibition is 25.4% in assay [1]; -2.4% in assay [2]; 22.9% in assay [3]; 5.05% in assay [4]; 4% in assay [5]; 28.4% in assay [6].
As for `CCCCCCCCCCCC(=O)N/N=C(\c1ccccc1)c1ccc(Cl)cc1`, the growth inhibition in assay [1] is 91.5% (active); in assay [2] it was 88.2% (active); in assay [3], 93.5% (active); in assay [4] it was 86.9% (active); in assay [5] it was 76.5% (active); in assay [6], 91.3% (active).
`CCOCCOC(=O)C1CCC(=O)N1CN(C(C)=O)c1cc(OC)ccc1OC` (stereo unspecified): the growth inhibition is -17.9% in assay [1]; -3.6% in assay [2]; -30.9% in assay [3]; 6.1% in assay [4]; -0.5% in assay [5]; -39.5% in assay [6].
Consider `N[n+]1ccccc1`, for which the growth inhibition in assay [1] was -9.45%; in assay [2] it was -6.85%; in assay [3], -9.1%; in assay [4] it was -37.4%; in assay [5], -4.65%; in assay [6], -2.6%.
On to `CCCC1([N+](=O)[O-])CCC(C)(O)C(/C(C)=N\O)C1` (stereo unspecified), for which the growth inhibition was 7.05% in assay [1]; -9.5% in assay [2]; 25.5% in assay [3]; -0.15% in assay [4]; 26.1% in assay [5]; 40.2% in assay [6].
As to `CC(=O)OCC1OC(n2cc(CBr)nn2)C(OC(C)=O)C(OC(C)=O)C1OC(C)=O` (stereo unspecified), the growth inhibition in assay [1] was 0.3%; in assay [2], 4.9%; in assay [3], -24.1%; in assay [4], -13.6%; in assay [5], 1.7%; in assay [6], -19.9%.
As to `CCCOP(=O)(CCCP(=O)(OCCC)OCCC)OCCC`, the growth inhibition in assay [1] was -8.4%; in assay [2], -9.6%; in assay [3], 0.5%; in assay [4] it was -25.6%; in assay [5], 6.2%; in assay [6], -12.5%.
Turning to `CC12CC3CC/C(=N\O)C(C1)C3(N1CCOCC1)C/C2=N/O` (stereo unspecified), the growth inhibition in assay [1] is -22.2%; in assay [2] it was -16.7%; in assay [3], -10.2%; in assay [4], 0.3%; in assay [5], -14.8%; in assay [6], 8.8%.
Consider `O=[N+]([O-])c1cc2c(cc1Cl)C1C(C3C2C2(Cl)C(Cl)=C(Cl)C3(Cl)C2(Cl)Cl)C2(Cl)C(Cl)=C(Cl)C1(Cl)C2(Cl)Cl` (stereo unspecified), for which the growth inhibition is 24.4% in assay [1]; 9.6% in assay [2]; 30.2% in assay [3]; 24.2% in assay [4]; 20.6% in assay [5]; 18% in assay [6].
In the case of `Brc1ccc(C2NC(c3ccccc3)c3c(ccc4ccccc34)O2)cc1` (stereo unspecified), the growth inhibition is 90% (active) in assay [1]; 77.7% (active) in assay [2]; 90.9% (active) in assay [3]; 61.2% in assay [4]; 52.3% in assay [5]; 86.4% (active) in assay [6].
In the case of `CC(=NNC(=S)Nc1cccc(C)c1)c1cccc(C(C)=NNC(=S)Nc2cccc(C)c2)n1`, the growth inhibition in assay [1] is 37.4%; in assay [2] it was 41.2%; in assay [3], 62.6%; in assay [4] it was 29.1%; in assay [5], 35.4%; in assay [6], 47.2%.
As for `CCOC(=O)c1c(-c2ccccc2)c(C)cn1C`, the growth inhibition was -16.1% in assay [1]; -26% in assay [2]; -24.9% in assay [3]; 11% in assay [4]; -7.75% in assay [5]; 1% in assay [6].
Take `CC1(C)C2C=CC1(C)C1(CC2)OCCO1` (stereo unspecified): the growth inhibition in assay [1] is 10.5%; in assay [2], 17.5%; in assay [3], -20.5%; in assay [4], 20.8%; in assay [5], -55.8%; in assay [6], -115%.
Regarding `CC1=CC2=C(OCO1)C(=O)c1ccccc1C2=O`, the growth inhibition was 7.25% in assay [1]; 14.6% in assay [2]; -21.6% in assay [3]; -17.1% in assay [4]; 44.3% in assay [5]; 8.95% in assay [6].
As to `Cc1nnc2c3[nH]c4ccccc4c3c(Cl)nn12`, the growth inhibition in assay [1] is -3.3%; in assay [2], -7.25%; in assay [3], 3.55%; in assay [4], -52.2%; in assay [5] it was -10.8%; in assay [6], -11.1%.
Regarding `OCC1OC(n2cnc3[nH]cnc(=S)c32)C(O)C1O` (stereo unspecified), the growth inhibition was 4.3% in assay [1]; 14.2% in assay [2]; 0.35% in assay [3]; 1.05% in assay [4]; -6.35% in assay [5]; 14.7% in assay [6].
On to `CC1(C)CCCOc2cccc(c2)OCCCC(C)(C)C1=O`, for which the growth inhibition in assay [1] was 14.5%; in assay [2] it was -1.7%; in assay [3] it was -9.05%; in assay [4] it was 27.1%; in assay [5] it was 28.8%; in assay [6] it was 25.9%.
For `OCC(O)C(O)C(O)C(O)CN=Cc1ccccc1O` (stereo unspecified), the growth inhibition in assay [1] was -19.8%; in assay [2] it was 7.9%; in assay [3], -10.7%; in assay [4] it was 2.8%; in assay [5], -19.6%; in assay [6] it was -4.45%.
Regarding `Cc1nn2c(-c3ccccc3)cnnc2c1-c1ccccc1`, the growth inhibition is -19.4% in assay [1]; -21.1% in assay [2]; -12.8% in assay [3]; -26.1% in assay [4]; 6.75% in assay [5]; -10.8% in assay [6].
With `COc1cc(Cl)ccc1NC(=O)COc1ccc(Cl)cc1`, the growth inhibition in assay [1] is 4.55%; in assay [2] it was 0.5%; in assay [3], -12.8%; in assay [4], -3.6%; in assay [5], 20%; in assay [6], -17.1%.
